We go through 97 compounds from PubChem BioAssay AID463173 (ICCB-Longwood Screening Facility, Harvard Medical School, 2010).

SMILES strings stand for the structures. The campaign covered roughly 52,000 compounds. About 4,300 (8.3%) were called active. No stated cut-off is given here; in the data, active means survival mostly below about 52% (no sharp cut-off); inactive means mostly above about 56%. For the sample, actives were picked, then their nearest neighbours and some compounds at random.

The assay relates to DeltatarO mutant. As to the kind of experiment: S. aureus survival, RN4220 and DeltatarO strains – OD600, teichoic acid synthesis inhibitors, primary screen (AID 463173). The conditions noted are these: S. aureus RN4220 wild type/DeltatarO growth, OD600, 18 h, active compounds read low, screened at 18.75 µg/mL (by protocol).
As for `CCc1ccc(NC(=O)CC2C(=O)N(c3ccc(Cl)cc3)C(=O)N2Cc2cccs2)cc1` (configuration not stated), the survival was 60% (inactive).

In the case of `NS(=O)(=O)c1ccc(NC(=O)c2ccc3c(c2)CCN3S(=O)(=O)c2ccccc2)cc1`, the survival is 43% (active).

With `CCOc1ccc(C(=O)CSc2nc3cc(C(=O)NC4CCCC4)ccc3c(=O)n2CC2CCCO2)cc1` (configuration not stated), the survival was 8% (active).

Take `COc1ccc(-c2nc3ccccc3o2)cc1NC(=O)c1cc(Br)ccc1OC`: the survival is 40% (active).

Consider `CCC(C)c1ccccc1OCC(=O)Nc1ccc(S(=O)(=O)Nc2cc(C)on2)cc1` (configuration not stated), for which the survival was 80% (inactive).

Regarding `Cc1ccc(NC(=O)c2ccc(CN3CC(=O)N4CCCCC4C3=O)cc2)cc1C` (configuration not stated), the survival is 77% (inactive).

Take `CCN(CC)C(=O)c1cc(-c2ccc(Cl)cc2)on1`: the survival was 36% (active).

As for `CCOc1ccccc1NC(=O)c1c(NC(=O)C(C)Oc2cccc(Cl)c2)sc2c1CCCCC2` (configuration not stated), the survival was 64% (inactive).

Regarding `CCn1c(C)c(C2N3CC4(C)CN2CC(C)(C3)C4=O)c2ccccc21` (configuration not stated), the survival is 92% (inactive).

For the compound `CCOC(=O)c1cccc(NC(=O)CCc2c(C)nc3cc(-c4ccc(Cl)cc4)nn3c2C)c1`, the survival is 35% (active).

As for `Clc1ccc(-c2noc3ncnc(NCCc4ccccc4)c23)cc1`, the survival is 78% (inactive).

As for `CCCCSc1ncnc2c1c(-c1ccccc1)cn2-c1cccc(F)c1`, the survival is 78% (inactive).

On to `Cc1oc(-c2ccccc2Cl)nc1CS(=O)(=O)CC(=O)NC(C)c1ccccc1` (configuration not stated), for which the survival is 63% (inactive).

Regarding `CCCN1C(C(=O)c2ccccc2)=C(OC(=O)COc2ccccc2)c2ccccc2S1(=O)=O`, the survival is 49% (inactive).

`COc1cc2ncc3c(-c4ccccc4)nn(-c4ccc(C)cc4)c3c2cc1OC`: the survival is 47% (active).

Turning to `CN(C)CCNC(=O)Cn1nc(N2CCN(c3ccccc3)CC2)ccc1=O`, the survival was 86% (inactive).

`Cc1ccc(-c2nn3c(=O)cc(CN4CCN(C(=O)/C=C/c5ccccc5)CC4)nc3s2)cc1`: the survival is 68% (inactive).

Consider `Cc1ccc(C)c(CN2C(=O)c3ccccc3S(=O)c3ccc(C(=O)NCCC4=CCCCC4)cc32)c1` (configuration not stated), for which the survival is 52% (inactive).

Regarding `COc1ccc(-c2cc(C(F)(F)F)nc(SCCC(=O)Nc3ccc(OC)c(OC)c3)n2)cc1`, the survival was 40% (active).

On to `CC(C)c1ccc(NC(=O)c2ccc(F)c(S(=O)(=O)N3CCCC3)c2)cc1`, for which the survival is 74% (inactive).

Consider `COC(=O)c1cc2sc(C)cc2n1Cc1ccc(Br)cc1F`, for which the survival is 89% (inactive).

Turning to `O=c1c2sc3ccccc3c2n(Cc2ccccc2)c(=O)n1CCc1ccccc1`, the survival was 71% (inactive).

On to `Cc1ccc(S(=O)(=O)N(CC(O)Cn2c3ccccc3c3ccccc32)c2cccc(C(=O)N(C)C)c2)cc1` (configuration not stated), for which the survival was 54% (inactive).

Consider `O=C(NCc1ccccc1F)C(=O)NCC(c1cccs1)S(=O)(=O)c1cccs1` (configuration not stated), for which the survival is 83% (inactive).

Take `COc1ccc(CCn2c(=O)c3cccnc3n(CC(=O)Nc3c(C)cc(C)cc3C)c2=O)cc1OC`: the survival is 90% (inactive).

For `Cc1cc(NC(=O)c2ccco2)cc(-c2nc3cc(Cl)ccc3o2)c1O`, the survival is 79% (inactive).

On to `COc1ccc(OCc2nc3ccccc3n2Cc2ccc(C(C)(C)C)cc2)cc1`, for which the survival is -9% (active).

On to `Cc1ccc(-c2noc(-c3nnn(CC(=O)Nc4ccc(C)cc4Cl)c3N)n2)cc1`, for which the survival is 83% (inactive).

Take `CC(Oc1ccccc1)C(=O)Nc1ccccc1C(=O)OCc1cc(=O)n2nc(C(C)C)sc2n1` (configuration not stated): the survival was 83% (inactive).

Turning to `COc1ccc2c(c1)Cc1sc(NC(=O)c3ccccc3Br)nc1-2`, the survival is 63% (inactive).

For `Cn1nc(C(=O)Nc2ccc(F)c(Cl)c2)c2c1-c1ccccc1S(=O)(=O)C2`, the survival is 90% (inactive).

Take `CCOC(=O)CCN(c1ccccc1)S(=O)(=O)c1ccc2[nH]c(=O)ccc2c1`: the survival is 95% (inactive).

Turning to `Cc1[nH]c2ccc(-c3nnc(SCC(=O)N4CCc5ccccc54)o3)cc2c1C`, the survival was 84% (inactive).

Turning to `COc1ccccc1NC(=O)c1cnn(-c2ccccc2)c1-n1cccc1`, the survival is 93% (inactive).

For the compound `CCOc1ccc(-c2nnn(CC(=O)NC3CCCCC3)n2)cc1`, the survival was 75% (inactive).

With `Cc1ccc(Cl)cc1NC(=O)COC(=O)CC(C)(C)CC1=NS(=O)(=O)c2ccccc2N1`, the survival is 84% (inactive).

Consider `O=C(NCCCN1CCCC1)c1ccccc1Cl`, for which the survival was 86% (inactive).

Take `Cc1ccc(CNC(=O)CN(c2ccc(Cl)cc2Cl)S(=O)(=O)c2ccccc2)cc1`: the survival was 47% (inactive).

`CCOC(=O)N1CCc2c(sc3c2c(=O)n(CCc2ccccc2)c(=O)n3Cc2c(F)cccc2Cl)C1`: the survival is 85% (inactive).

For the compound `Cn1c(SCC(=O)Nc2ccccc2F)nc2c([nH]c3ccccc32)c1=O`, the survival was 115% (inactive).

Turning to `COc1cc(Cl)c(NC(=O)c2cc(CN3CCCC3)on2)c(OC)c1`, the survival is 94% (inactive).

Consider `CCN(c1ccc(OC)cc1)S(=O)(=O)c1ccc2[nH]c(=O)ccc2c1`, for which the survival was 79% (inactive).

`Cc1nc2cc(C(=O)O)ccc2n1-c1ccc(C(C)C)cc1`: the survival was 68% (inactive).

In the case of `CCOC(=O)c1ccccc1NC(=O)c1nn(C)c2c1COc1ccccc1-2`, the survival is 59% (inactive).

As to `Cc1ccc2c(c1)nc(SCC(O)c1ccc(Br)cc1)n2C` (configuration not stated), the survival is 70% (inactive).

With `Cc1ccccc1-c1nnc(CN2CCN(c3ccccn3)CC2)o1`, the survival is 120% (inactive).

Consider `Cc1ccc(CN2CCC(CNc3ncnc4onc(-c5ccc(Cl)cc5)c34)CC2)cc1`, for which the survival is 80% (inactive).

On to `CC(C)Oc1ccc(NC(=O)c2cc3ccccc3o2)cc1`, for which the survival was 40% (active).

Turning to `CCc1ccccc1NC(=O)Cn1c(SCc2ccc(F)cc2)nc2ccncc21`, the survival is 36% (active).

For `CCCc1nc2ccccc2n1CC(O)COc1ccc(C(=O)OC)cc1` (configuration not stated), the survival is 64% (inactive).

As to `CCC(C)NC(=O)CCC(=O)N1Cc2ccccc2Oc2ncccc21` (configuration not stated), the survival is 117% (inactive).

As for `O=C(Nc1nc2c(F)cccc2s1)c1ccc(S(=O)(=O)N2CCOCC2)cc1`, the survival was 103% (inactive).

In the case of `O=C(CN1CCCN(Cc2ccccc2Cl)S1(=O)=O)Nc1ccc2c(c1)OCCO2`, the survival is 67% (inactive).

On to `Cc1ccc(C(C(=O)NC2CCCCC2)N(C(=O)Cc2c[nH]c3ccccc23)C2CC2)o1` (configuration not stated), for which the survival was 94% (inactive).

Turning to `Cc1nc(-n2nc(C)c(CCC(C)C)c2C)sc1C(=O)Nc1cccc(Cl)c1C`, the survival is 56% (active).

With `COC(=O)c1ccccc1NC(=O)Cn1cnc2sc(C)c(S(=O)(=O)N3CCC(C)CC3)c2c1=O`, the survival was 59% (inactive).

Turning to `O=C(Cn1c(=O)oc2cc(S(=O)(=O)N3CCCC3)ccc21)NCc1ccc(F)cc1`, the survival is 114% (inactive).

In the case of `COc1cc(OC)cc(C(=O)Nc2cc(NC(=O)c3ccco3)ccc2OC)c1`, the survival was 83% (inactive).

`CN1C(=O)SC(Nc2ccccc2)C1=O` (configuration not stated): the survival was 65% (inactive).

Consider `O=C(CSc1cn(CC(=O)N2CCCCC2)c2ccccc12)NCc1ccccc1Cl`, for which the survival was 74% (inactive).

As for `Cc1ccc(-c2cc(C(F)F)n3ncc(C(=O)NCC4CCCO4)c3n2)cc1` (configuration not stated), the survival was 87% (inactive).

Turning to `Cc1ccc(Cn2c(CNS(=O)(=O)c3ccc(Cl)s3)nc3cccnc32)cc1`, the survival is 124% (inactive).

Take `CCCCCC(=O)N(c1ccc(OCC)cc1)S(=O)(=O)c1ccc2c(c1)n(C)c(=O)n2C`: the survival was 111% (inactive).

Consider `Cc1ccc2nc(/C(C#N)=C/c3ccccc3F)[nH]c2c1`, for which the survival was 31% (active).

In the case of `COc1ccc(NC(=O)c2sc3nc(C(F)(F)F)cc(C)c3c2N)cc1OC`, the survival was 140% (inactive).

Take `CCCCc1ccc(C(=O)Nc2ccc3nc(N4CCN(CC)CC4)cc(C)c3c2)cc1`: the survival was 36% (active).

Regarding `COC(=O)c1ccc(C2c3c(-c4ccccc4O)n[nH]c3C(=O)N2Cc2ccncc2)cc1` (configuration not stated), the survival is 90% (inactive).

For `Cc1ccc(-n2c(=O)c3ccc(C(=O)NCc4ccco4)cc3n(CC(=O)Nc3ccc(C)c(F)c3)c2=O)cc1`, the survival was 84% (inactive).

For the compound `COc1ccc(N2CCN(C(=O)Nc3ccccc3Cl)CC2)cc1`, the survival is 167% (inactive).

For `CCc1ccc(-n2nc(C)c3c(C(=O)Nc4cc(C)ccc4C)cc(C)nc32)cc1`, the survival was 60% (inactive).

`COc1ccc(C)cc1NC(=O)C1CCC(CNS(=O)(=O)c2ccc3c(c2)CCCC(=O)N3)CC1` (configuration not stated): the survival is 67% (inactive).

`CN(C)CCCNc1cc(N2CCN(C3CCCCC3)CC2)c2noc3c2c1C(=O)c1ccccc1-3`: the survival is 51% (inactive).

With `Cc1ccc(-c2cn3c(n2)sc2cc(C(=O)NCc4cccs4)ccc23)cc1`, the survival is 78% (inactive).

With `CC1CCCCN1C(=O)CN1CCSc2ccccc21` (configuration not stated), the survival was 74% (inactive).

`COc1ccc(N2CC(C(=O)Nc3ccccc3-c3nc(-c4ccc(C)cc4)no3)CC2=O)cc1` (configuration not stated): the survival was 54% (active).

In the case of `CC(NC(=O)c1ccc2c(c1)CCN2S(=O)(=O)c1ccc(Cl)cc1)c1ccccc1` (configuration not stated), the survival was 67% (inactive).

For the compound `COc1ccc(-c2cc3nc(-c4ccc(Br)cc4)cc(C(F)(F)F)n3n2)cc1`, the survival was 51% (inactive).

As to `Cc1cccc(N(CC(=O)NCc2ccccc2)S(C)(=O)=O)c1C`, the survival was 70% (inactive).

`COc1ccc(CC(=O)Nc2ccc3nc(Nc4cccc(Cl)c4)cc(C)c3c2)cc1OC`: the survival was 46% (active).

As for `COc1ccc(NC(=O)CN2C(=O)CCn3nc(-c4cccn4C)cc32)cc1`, the survival is 81% (inactive).

Take `CCN1CCN(c2cc(C)c3cc(NC(=O)/C=C/c4cccc(OC)c4OC)ccc3n2)CC1`: the survival was 43% (active).

As to `Cc1ccc(CN2C(=O)C3(SCC(=O)N3c3ccc(C)c(C)c3)c3ccccc32)cc1` (configuration not stated), the survival is 99% (inactive).

For the compound `O=C(CCNS(=O)(=O)c1ccc2c(c1)CCCC(=O)N2)NCc1ccc(Cl)cc1`, the survival is 96% (inactive).

`CNC(=O)C1CCC(Cn2c(=O)c3sccc3n(CC(=O)Nc3ccc(C)cc3C)c2=O)CC1` (configuration not stated): the survival is 87% (inactive).

Take `CCN(C(=O)CSc1nc(-c2ccccc2)no1)c1cccc(C)c1`: the survival is -3% (active).

For the compound `CCN(CC)CCNC(=O)Cn1ncc2c([nH]c3ccccc32)c1=O`, the survival was 89% (inactive).

Consider `COc1ccc(NC(=O)c2oc3ccc(S(=O)(=O)N4CCC5(CC4)OCCO5)cc3c2C)cc1Cl`, for which the survival was 80% (inactive).

For `Cc1ccn2c(Nc3ccccc3C)c(-c3cccnc3)nc2c1`, the survival was 81% (inactive).

Turning to `O=C(COc1ccccc1-c1nc(-c2ccccc2)no1)Nc1ccccc1[N+](=O)[O-]`, the survival was 31% (active).

Take `CCCCC(=O)Nc1cc(-c2nc3cccnc3s2)ccc1C`: the survival was 35% (active).

In the case of `CCOc1ccc(NC(=O)c2c(NC(=O)c3ccccc3F)sc3c2CCC3)cc1`, the survival is 155% (inactive).

On to `O=C(Cn1c(=O)n(CCc2ccccc2)c(=O)c2c3c(sc21)CCCC3)Nc1ccc(F)c(F)c1`, for which the survival was 84% (inactive).

With `CNC(=O)COc1ccc(NC(=O)CCn2nc(-c3ccc(C)cc3)c3ccccc3c2=O)cc1`, the survival was 73% (inactive).

With `CCN1CCN(c2oc(-c3ccc(COc4ccc(C)cc4)o3)nc2C#N)CC1`, the survival is 38% (active).

For `CC(C)COc1cccc(C(=O)Nc2ccc(-c3nc4ncccc4o3)cc2)c1`, the survival is 65% (inactive).

Take `COc1ccccc1N1CCN(C(=O)c2cnc(N3CCOCC3)c3ccccc23)CC1`: the survival is 78% (inactive).

`CN1CC2(C)CN(C(=O)c3ccccc3Cl)CC(C)(C1)C2`: the survival is 88% (inactive).
